# Results reported in publication PMC7862700, “An all-to-all approach to the identification of sequence-specific readers for epigenetic DNA modifications on cytosine”.
# Tests used:
# Assay in all cases: DAPPL (digital affinity profiling via proximity ligation, sequencing); 10 mM Tris-HCl pH 7.5, 50 mM NaCl, 1 mM DTT, 4% glycerol, room temperature, 30 min; GST-TFs on glutathione beads, 16-mer random dsDNA library, 0.1% formaldehyde crosslink after washing; high values mean tight binding
# Conditions in all cases: protein: recombinant; tags: N-terminal GST; dsDNA, one strand shown
# ETV1 = ETV1 (Homo sapiens, UniProt P50549 1-477)
# Procedure, shortened: (§1)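 Sequencing on an Illumina NextSeq500 followed washing, crosslinking with 0.1% formaldehyde, proximity ligation (BsaI/T4 ligase, 1 h, 37 °C) and PCR amplification of pools that had been incubated for 30 min at room temperature with 200 nmole of a random double-stranded 16-mer DNA library in Tris/NaCl/DTT/glycerol buffer. Each pool held DNA-barcoded human transcription factors, expressed in yeast as GST fusions and captured on glutathione beads, plus a tag-only sample. Binding signal is a hexamer's read frequency for a factor divided by its frequency in the tag-only sample.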
# ERF = biological target: T1, ERF (Homo sapiens, UniProt P50548 1-548)
# T1 sequence: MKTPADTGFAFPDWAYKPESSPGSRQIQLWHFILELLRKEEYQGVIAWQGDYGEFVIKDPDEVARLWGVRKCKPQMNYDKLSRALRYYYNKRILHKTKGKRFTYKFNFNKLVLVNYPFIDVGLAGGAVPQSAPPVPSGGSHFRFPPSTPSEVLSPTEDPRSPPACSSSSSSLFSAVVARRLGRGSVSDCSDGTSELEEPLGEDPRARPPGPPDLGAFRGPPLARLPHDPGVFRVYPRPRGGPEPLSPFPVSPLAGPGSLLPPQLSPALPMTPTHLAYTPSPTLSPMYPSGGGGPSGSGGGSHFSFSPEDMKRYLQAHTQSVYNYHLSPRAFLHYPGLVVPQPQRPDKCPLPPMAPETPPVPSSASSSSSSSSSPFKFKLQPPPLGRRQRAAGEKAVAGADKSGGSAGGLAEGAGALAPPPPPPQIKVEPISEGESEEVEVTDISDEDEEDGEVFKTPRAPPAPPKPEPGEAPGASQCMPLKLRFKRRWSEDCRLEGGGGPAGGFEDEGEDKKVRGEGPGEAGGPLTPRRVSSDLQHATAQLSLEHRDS
# Procedure, shortened: as §1
# ETV3L = biological target: T2, ETV3L (Homo sapiens, UniProt Q6ZN32 1-361)
# T2 sequence: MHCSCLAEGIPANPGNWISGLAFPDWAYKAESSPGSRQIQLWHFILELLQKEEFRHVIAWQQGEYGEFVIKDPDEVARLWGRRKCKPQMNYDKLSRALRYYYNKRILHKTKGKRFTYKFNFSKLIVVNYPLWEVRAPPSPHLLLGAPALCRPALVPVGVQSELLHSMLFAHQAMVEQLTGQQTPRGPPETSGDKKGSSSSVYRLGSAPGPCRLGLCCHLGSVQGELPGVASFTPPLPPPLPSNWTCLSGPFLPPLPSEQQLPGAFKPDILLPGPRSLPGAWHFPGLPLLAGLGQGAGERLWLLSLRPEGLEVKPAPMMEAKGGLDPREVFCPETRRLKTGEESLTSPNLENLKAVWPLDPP
# Procedure, shortened: as §1
# ETS2 = biological target: T3, ETS2 (Homo sapiens, UniProt P15036 1-469)
# T3 sequence: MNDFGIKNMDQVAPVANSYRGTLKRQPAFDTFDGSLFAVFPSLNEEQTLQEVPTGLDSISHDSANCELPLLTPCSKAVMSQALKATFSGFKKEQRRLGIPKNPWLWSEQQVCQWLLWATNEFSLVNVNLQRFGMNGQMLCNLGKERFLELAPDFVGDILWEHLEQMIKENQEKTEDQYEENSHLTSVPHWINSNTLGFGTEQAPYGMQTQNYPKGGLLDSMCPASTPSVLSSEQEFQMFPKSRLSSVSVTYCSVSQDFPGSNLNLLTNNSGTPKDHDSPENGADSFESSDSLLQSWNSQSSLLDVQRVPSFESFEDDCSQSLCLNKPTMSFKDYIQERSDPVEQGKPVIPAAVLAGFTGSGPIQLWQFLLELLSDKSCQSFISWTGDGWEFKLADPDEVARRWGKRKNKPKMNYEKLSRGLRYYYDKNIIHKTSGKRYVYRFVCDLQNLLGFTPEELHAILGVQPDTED
# Procedure, shortened: as §1
# SPDEF = biological target: T4, SPDEF (Homo sapiens, UniProt O95238 1-335)
# T4 sequence: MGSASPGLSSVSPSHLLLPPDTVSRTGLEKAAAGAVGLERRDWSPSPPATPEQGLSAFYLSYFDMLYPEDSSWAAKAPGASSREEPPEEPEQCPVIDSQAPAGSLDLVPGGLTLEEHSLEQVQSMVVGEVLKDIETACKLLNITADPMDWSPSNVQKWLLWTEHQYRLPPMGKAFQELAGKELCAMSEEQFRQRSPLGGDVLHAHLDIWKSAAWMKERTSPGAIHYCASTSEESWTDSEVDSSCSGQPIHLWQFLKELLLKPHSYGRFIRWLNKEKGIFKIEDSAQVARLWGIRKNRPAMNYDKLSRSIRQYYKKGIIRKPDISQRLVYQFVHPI
# Procedure, shortened: as §1
# ETV7 = biological target: T5, ETV7 (Homo sapiens, UniProt Q9Y603 1-341)
# T5 sequence: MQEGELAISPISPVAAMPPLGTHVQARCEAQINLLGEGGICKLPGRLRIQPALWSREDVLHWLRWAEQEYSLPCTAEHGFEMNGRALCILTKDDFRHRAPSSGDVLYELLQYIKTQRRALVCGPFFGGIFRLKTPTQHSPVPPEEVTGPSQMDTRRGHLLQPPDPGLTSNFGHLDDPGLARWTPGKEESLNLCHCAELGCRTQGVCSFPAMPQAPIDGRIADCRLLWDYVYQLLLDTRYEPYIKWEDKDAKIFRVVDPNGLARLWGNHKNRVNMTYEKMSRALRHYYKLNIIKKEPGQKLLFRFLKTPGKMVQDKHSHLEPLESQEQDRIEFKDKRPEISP
# Procedure, shortened: as §1
# ELF5 = biological target: T6, ELF5 (Homo sapiens, UniProt Q9UKW6-2 1-255)
# T6 sequence: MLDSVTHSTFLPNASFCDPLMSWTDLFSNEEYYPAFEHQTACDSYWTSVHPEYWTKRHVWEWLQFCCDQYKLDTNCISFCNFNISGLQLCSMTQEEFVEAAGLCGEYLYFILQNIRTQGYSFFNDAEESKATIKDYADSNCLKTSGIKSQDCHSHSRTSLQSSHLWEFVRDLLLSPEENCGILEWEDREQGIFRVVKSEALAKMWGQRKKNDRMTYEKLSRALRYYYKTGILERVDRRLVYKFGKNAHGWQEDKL
# Procedure, shortened: as §1
# ETV3 = biological target: T7, ETV3 (Homo sapiens, UniProt P41162-2 1-143)
# T7 sequence: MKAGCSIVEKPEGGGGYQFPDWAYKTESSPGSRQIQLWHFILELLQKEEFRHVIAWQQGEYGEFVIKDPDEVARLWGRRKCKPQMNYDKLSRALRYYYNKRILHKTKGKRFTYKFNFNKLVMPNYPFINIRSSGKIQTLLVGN
# Procedure, shortened: as §1
# ETV6 = ETV6 (Homo sapiens, UniProt P41212 1-452)
# Procedure, shortened: as §1
# ETV6, sequence (P41212 whole entry): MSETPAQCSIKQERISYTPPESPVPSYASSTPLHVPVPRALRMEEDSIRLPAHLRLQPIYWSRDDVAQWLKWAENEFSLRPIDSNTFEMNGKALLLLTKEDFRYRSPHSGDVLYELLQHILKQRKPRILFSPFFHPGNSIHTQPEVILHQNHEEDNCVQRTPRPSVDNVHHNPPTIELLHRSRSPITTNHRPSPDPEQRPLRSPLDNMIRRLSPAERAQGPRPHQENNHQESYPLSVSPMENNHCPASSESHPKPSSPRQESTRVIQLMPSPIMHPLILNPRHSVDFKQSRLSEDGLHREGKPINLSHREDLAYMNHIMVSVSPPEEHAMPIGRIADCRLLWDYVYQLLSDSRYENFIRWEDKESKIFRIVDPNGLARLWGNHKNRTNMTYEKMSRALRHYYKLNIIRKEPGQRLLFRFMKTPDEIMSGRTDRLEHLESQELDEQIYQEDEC
# ETV1, sequence (P50549 whole entry, the tested form may be a part): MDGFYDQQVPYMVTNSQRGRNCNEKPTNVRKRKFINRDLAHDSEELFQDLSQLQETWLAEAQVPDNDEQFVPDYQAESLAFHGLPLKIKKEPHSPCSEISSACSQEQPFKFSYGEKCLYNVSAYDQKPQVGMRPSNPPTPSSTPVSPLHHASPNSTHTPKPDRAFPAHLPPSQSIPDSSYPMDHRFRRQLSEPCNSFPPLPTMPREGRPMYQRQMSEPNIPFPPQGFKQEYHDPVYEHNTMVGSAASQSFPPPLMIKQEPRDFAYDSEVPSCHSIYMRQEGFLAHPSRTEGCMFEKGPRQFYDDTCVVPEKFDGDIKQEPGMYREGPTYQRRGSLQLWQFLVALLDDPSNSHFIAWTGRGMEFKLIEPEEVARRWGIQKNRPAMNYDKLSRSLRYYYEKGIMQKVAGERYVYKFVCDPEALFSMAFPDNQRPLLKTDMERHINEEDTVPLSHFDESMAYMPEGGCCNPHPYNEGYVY
sequence,measurement,setting,value
GGCCTA,binding signal,ETV1,"1.2 fold enrichment (6-mer frequency, TF over GST control)"
same,binding signal,ERF,"1.19 fold enrichment (6-mer frequency, TF over GST control)"
same,binding signal,ETV3L,"1.15 fold enrichment (6-mer frequency, TF over GST control)"
same,binding signal,ETS2,"1.19 fold enrichment (6-mer frequency, TF over GST control)"
same,binding signal,SPDEF,"1.29 fold enrichment (6-mer frequency, TF over GST control)"
same,binding signal,ETV7,"1.26 fold enrichment (6-mer frequency, TF over GST control)"
same,binding signal,ELF5,"1.13 fold enrichment (6-mer frequency, TF over GST control)"
same,binding signal,ETV3,"1.3 fold enrichment (6-mer frequency, TF over GST control)"
same,binding signal,ETV6,"1.17 fold enrichment (6-mer frequency, TF over GST control)"
